# Screens deposited in PubChem BioAssay by National Center for Advancing Translational Sciences (NCATS).
# Only some compounds are listed: those with a hit (about 3.1% of all), similar ones and a draw of the others.
# Vif-APOBEC3F blk – inhibitors of Vif-A3F interaction. HeLa A3F-eYFP + Vif (tagged APOBEC3F with the HIV-1 protein that degrades it), YFP fluorescence increase. Potency, µM (titrated, usually from 46.1 µM). 390,000 tested, 0.2% active; further: nearly all actives have a fitted effect of over 65% in size
#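 HeLa cells stably expressing Vif plus C-terminally eYFP-tagged A3F were seeded, incubated overnight at 37 deg C, dosed with compound, incubated overnight again at 37 deg C. Yellow fluorescence (Ex 488/Em 500-530) reported blocked Vif-mediated A3F-eYFP degradation.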
# VDR inhibitor – blocks the human vitamin D receptor | P11473 | Potency, µM, usual class: inhibitors | 400,000 tested, 0.93% active | VDR-SRC2-3 peptide fluorescence polarization, 2 h | AID 504847
#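 Fluorescence polarization assay measuring small-molecule disruption of VDR binding to the coregulator peptide SRC2-3. Compounds were pin-transferred (23 nl) into the reagent mix and incubated 2 h at room temperature before reading.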
# Vif-A3G inh – blocks the Vif interaction with human APOBEC3G; Q9HC16; HeLa A3G-eYFP + Vif (tagged APOBEC3G with the HIV-1 protein that degrades it), YFP fluorescence, overnight; Potency, µM (series often up to 46.1 µM), most hits filed as inhibitors; 410,000 tested, 0.076% active; further: nearly all actives have a fitted effect of over 60% in size
#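 Read-out is eYFP fluorescence (Ex 488/Em 500-530) from Vif-expressing HeLa A3G-eYFP cells; more signal means A3G escaped Vif-mediated degradation. Cells plated overnight, compound pinned in, incubated overnight at 37 deg C.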
# PLK1 PBD inh – inhibitors of human PLK1 polo-box domain binding; P53350; 360,000 tested, 2.8% active; Plk1 PBD binding of FITC phosphopeptide, fluorescence polarization; Potency, µM, most hits filed as inhibitors; AID 720504; further: series mostly up to about 57 µM; nearly all actives have a fitted effect of over 65% in size
# TSHR antag – human thyrotropin receptor antagonism; 330,000 tested, 0.2% active; activity change, negative = inhibition, % at 11.5 µM; TSHR-expressing cells, TSH-stimulated cAMP HTRF, 2 h; stronger effect = lower value; P16473; AID 504810;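 active means activity change below a set negative limit, meaning inhibition stronger than a set level, cut at about -70% in these data; inconclusive means activity change between two set negative limits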
# Target sequence (P16473 whole entry, looked up): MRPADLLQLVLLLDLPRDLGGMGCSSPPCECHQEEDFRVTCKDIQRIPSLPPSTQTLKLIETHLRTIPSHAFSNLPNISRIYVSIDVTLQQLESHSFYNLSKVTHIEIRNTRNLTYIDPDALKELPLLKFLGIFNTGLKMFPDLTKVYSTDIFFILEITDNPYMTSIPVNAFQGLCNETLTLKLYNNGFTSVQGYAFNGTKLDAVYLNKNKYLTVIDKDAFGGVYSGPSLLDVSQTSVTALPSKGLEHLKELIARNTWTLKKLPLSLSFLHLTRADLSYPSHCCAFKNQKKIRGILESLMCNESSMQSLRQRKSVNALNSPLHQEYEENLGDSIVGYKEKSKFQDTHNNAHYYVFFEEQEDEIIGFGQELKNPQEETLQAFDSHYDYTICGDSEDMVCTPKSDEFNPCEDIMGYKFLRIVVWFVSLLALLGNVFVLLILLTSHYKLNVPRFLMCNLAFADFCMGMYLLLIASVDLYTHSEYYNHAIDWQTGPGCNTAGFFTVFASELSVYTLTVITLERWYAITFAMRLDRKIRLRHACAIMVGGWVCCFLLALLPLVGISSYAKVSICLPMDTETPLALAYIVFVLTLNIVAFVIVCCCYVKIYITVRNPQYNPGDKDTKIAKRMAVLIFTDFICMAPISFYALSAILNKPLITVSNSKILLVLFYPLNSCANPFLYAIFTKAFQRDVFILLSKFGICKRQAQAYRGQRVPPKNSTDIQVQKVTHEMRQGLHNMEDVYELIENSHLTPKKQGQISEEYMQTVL
#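 TSHR-expressing cells, 200/well, pre-treated with compound, then stimulated with EC80 TSH (4nM final) for 2 hours at 37 deg C. cAMP measured by competitive HTRF: anti-cAMP cryptate antibody in lysis buffer plus cAMP-d2, read after 30 minutes at room temperature.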
# A number is an active result; - = inactive; ? = inconclusive; . = not tested or not shown; ! = not active in a repeat. Unless noted, the call rests on the fitted dose curve; in most records, active means well fitted curve in the direction sought with a large enough effect; inconclusive means small, poorly fitted or top-dose-only effect, or another doubt; inactive means no such curve, though single readings can be large; an effect the other way counts as inactive or inconclusive.
SMILES,Vif-APOBEC3F blk,VDR inhibitor,Vif-A3G inh,PLK1 PBD inh,TSHR antag
COc1ccc([N+](=O)[O-])cc1NC(=O)CCN1CCN(C)CC1,?,-,-,-,-
O=C(Nc1c(Cl)cc([N+](=O)[O-])cc1Cl)c1cc(Cl)ccc1O,.,-,-,.,.
COc1ccc(C(C(=O)NC(C)C)N(C(=O)CCC(=O)Nc2nccs2)c2ccccc2F)cc1 (stereo not drawn),-,-,-,13µM,-
COc1ccccc1NC(=O)CCn1nc(-c2ccccc2)c2ccccc2c1=O,.,56µM,.,.,.
C/C(CC1CC2=C(CC1(C)C)C(C)(C)CCC2)=N\NC(N)=S (stereo not drawn),-,79µM,-,17µM,-
CN(C1CCCCC1)S(=O)(=O)c1ccc(C(=O)Nc2sc3c(c2C(N)=O)CC(C)(C)NC3(C)C)cc1,-,-,-,34µM,-
Cc1ccc(N2C(=O)SC(Cc3ccccc3)C2=O)cc1 (stereo not drawn),-,?,-,7.5µM,-
CC(C(=O)Nc1ccccc1-c1ccccc1)N(C)Cc1nc2ccccc2c(=O)[nH]1 (stereo not drawn),-,?,?,6.7µM,-
O=C(c1ccc(S(=O)(=O)Cc2ccccc2F)c([N+](=O)[O-])c1)N1CCCC1,-,-,-,24µM,-
CC(C(=O)O)n1c(-c2ccn[nH]2)n[nH]c1=S (stereo not drawn),-,?,-,15µM,-
COc1ccccc1-c1c(C)nn2c(N3CCN(c4ccc(F)cc4)CC3)cc(C)nc12,-,-,-,.,.
NC(=O)c1c(NC(=O)C2CCCO2)sc2c1CCCCC2 (stereo not drawn),-,?,-,10.6µM,-
CCc1ccccc1NC(=S)Nn1cnnc1,.,.,.,.,-
O=S(=O)(c1cc(Br)c(Cl)s1)N1CCCC1,-,-,-,-,-78.0
O=C(Cn1c(=O)n(Cc2ccc(C(=O)NCc3ccccc3Cl)cc2)c(=O)c2ccccc21)Nc1ccc(F)c(Cl)c1,-,-,-,.,.
CC1(C)CC(CC(=O)NNc2nc(-c3ccccc3)cs2)C(=O)O1 (stereo not drawn),-,?,-,27µM,-
CC(NC(=O)C12CC3CC(CC(C3)C1)C2)C(=O)NCCN(C)C (stereo not drawn),-,-,-,29.9µM,-
[O-][n+]1c2ccccc2cc2ccccc21,-,-,-,23.8µM,-
Cc1cc2nnc(SC(C)C#N)n2c2ccccc12 (stereo not drawn),-,-,-,21µM,-
O=C(/C=C/c1ccccc1)c1ccc(O)cc1O,.,25µM,.,.,.
CCOc1ccc(C(=S)N2CCCC2)cc1OC,-,-,-,-,-
COc1ccc(Cl)cc1N1C(=O)CN(Cc2cc(OC)c(OC)c(OC)c2)C1=S,-,?,-,7.5µM,-
CNC(=S)N1CCN(c2ccc([N+](=O)[O-])cc2)CC1,-,-,-,-,-
CCCC[C@H]1C2=C3[C@@H](CC(C(=O)OC)=C[C@@H](C(=O)OC)[C@H]3C(C)(C)C2=O)n2c(=O)n(C)c(=O)n21,.,-,-,.,.
c1ccc(OCc2nc3ccccc3s2)cc1,-,-,-,-,-
SMILES,Vif-APOBEC3F blk,VDR inhibitor,Vif-A3G inh,PLK1 PBD inh,TSHR antag
CCc1c(C)nc(SCC(=O)c2cccs2)c(C#N)c1C,?,-,13µM,-,-
CC(=O)N1c2ccc(S(=O)(=O)NCC3CCC(C(=O)N4CCCC(C)C4)CC3)cc2CC1C (stereo not drawn),-,?,-,21µM,-
CCC1=NN2C(=N)/C(=C/c3ccc(OS(=O)(=O)c4ccc(C)cc4)c(OC)c3)C(=O)N=C2S1,-,-,-,15µM,-
C=C(C)CC1N(c2cccc(OC)c2)C(=O)C2C(C(=O)O)C3C=CC21O3 (stereo not drawn),-,-,-,26.7µM,-
COc1ccc(C(=O)NCCn2cc(SCc3c(F)cccc3Cl)c3ccccc32)cc1,-,-,-,.,.
O=C1c2ccccc2NC(c2ccccc2O)N1Cc1ccco1 (stereo not drawn),.,-,-,.,.
C[N+](C)(CCCCCI)c1ccc(/C=C/c2nc3ccccc3s2)cc1,.,.,-,.,.
CC(=O)N1CCc2cc(S(=O)(=O)CCC(=O)Nc3ccc(C)cc3Br)ccc21,-,-,-,.,.
Cc1ccc(C)c(NC(=O)N2CC=C(c3c[nH]c4ccccc34)CC2)c1,25µM,-,?,.,.
COc1ccc(S(=O)(=O)N(CCO)c2ccccc2CN(C)CC=Cc2ccc(Cl)cc2)cc1,.,-,.,.,.
COc1cc([N+](=O)[O-])ccc1NC(=O)N1CCN(c2cc(-c3noc(C)n3)ccc2C)CC1,-,-,-,.,.
COc1cc2c(cc1OC)C(COc1ccccc1OC)N(C(=O)C(C)(C)C)CC2 (stereo not drawn),-,-,-,30µM,-
O=C(CCN1CCCC1Cc1ccccc1)c1ccc2c(c1)OCCO2 (stereo not drawn),-,35µM,-,21µM,.
CC(C)CC(CSc1ccc(Br)cc1)N1CCN(C)CCC1=O (stereo not drawn),.,-,-,.,.
CSc1ncccc1C(=O)Nc1ccc(OC(F)(F)F)cc1,-,-,-,33.6µM,-
Cc1cc2nc3c(=O)n(C4CCCCC4)c(=O)[nH]c3nc2cc1N,11µM,?,8.9µM,3µM,-
NC(=O)c1csc(-c2ccncc2)n1,-,-,-,-,-
S=C(NCc1ccccc1)N1CCn2cccc2C1c1cccnc1 (stereo not drawn),-,-,-,-,-
COc1ccc(CN(Cc2ccccc2)C(=O)c2ccncc2)cc1COc1ccc(NC(C)=O)cc1,.,-,.,.,.
CCOC(=O)Cc1csc(NC(=O)Cc2ccc(Cl)cc2)n1,-,-,-,-,-
O=C1Nc2ccccc2C1=Nc1ccc(Cl)cc1,-,?,-,-,-
O=C(CCNS(=O)(=O)c1cccc2nonc12)Nc1ccc(F)cc1,-,-,-,.,.
Cc1cc2cc(CNC(=O)c3ccc(Br)o3)ccc2n1C,-,79.4µM,-,-,-
Cc1cc(C(=O)COC(=O)c2cc(O)c3ccccc3c2O)c(C)n1CC1CCCO1 (stereo not drawn),-,71µM,-,8.4µM,-
O=C1C(=Cc2ccc(Br)o2)C(=O)c2ccccc21,-,-,-,2.67µM,-
CCC(C)[C@H](NC(=O)NCCC1=CCCCC1)C(=O)O (stereo partly drawn),-,?,-,24µM,-
CN(C)C(=O)NC1CCCCCCC1,.,-,.,.,.
COc1ccc(/C=C/C(=O)N2CCN(C)CC2)cc1OC,-,-,-,-,-122
COc1ccc(CCNC(=O)c2cc3cccc(OC)c3oc2=O)cc1OC,-,-,-,-,-
Cc1[nH]c2ccc(Br)cc2c(=S)c1C/C=C/Cl,?,?,-,24µM,-
